Laboratory results published in PubChem BioAssay (NCATS).
Results filed as inconclusive are left out. Values without a mark were called inactive. Active and inactive are the calls of the source. Calls follow the shape of the dose curve; as a rule, active = well fitted inhibition curve with a large enough effect; inconclusive = small, poorly fitted or top-dose-only effect; inactive = flat fitted curve, though single readings scatter.
% is scaled to controls: 0 for no effect and ±100 for the full control effect.

The compounds below were run against Calcium and integrin-binding protein 1 (Homo sapiens) (UniProt Q99828) (assay: Primary qHTS for Identification of Calcium Integrin Binding Protein 1 (CIB1) Competitor (AID 1508620;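 also: GST tagged CIB1 binding a fluorescein labelled alphaIIb integrin peptide tracer; top concentration of the series differs between compounds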)). Conditions: CIB1-GST / FITC-alphaIIb peptide fluorescence polarization; series mostly up to 57.7 µM; activity change, negative = inhibition: at the top concentration.
Calcium and integrin-binding protein 1 (Homo sapiens), sequence (Q99828 whole entry, looked up): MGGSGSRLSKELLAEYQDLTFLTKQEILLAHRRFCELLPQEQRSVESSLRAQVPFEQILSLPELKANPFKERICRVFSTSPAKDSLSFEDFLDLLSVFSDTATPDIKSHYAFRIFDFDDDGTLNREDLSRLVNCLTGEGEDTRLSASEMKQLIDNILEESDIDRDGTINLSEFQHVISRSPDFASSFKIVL
Excerpt: Assay Provider: Ulhas P. Naik, PhD Sidney Kimmel Medical College Thomas Jefferson University, Philadelphia, PA Primary function of platelets is to maintain hemostasis. At the site of vascular injury, platelets adhere to adhesive proteins such as collagen and von Willebrand factor. Adherent platelets are activated and generate soluble platelet agonists such as thrombin, ADP and thromboxane A2. Following exposure of circulating platelets to these agonists, results in platelet shape change, granule secretion and activation of platelet integrin alphaIIb-beta3. Ligand binding to activated integrin alphaIIb-beta3 triggers outside-in signaling, leading to platelet aggregation, stabilization of platelet plug, and clot retraction. Upon atherosclerotic plaque rupture also causes platelet plug formation, which underlies a number of cardiovascular diseases such as myocardial infraction and stroke. A number of anti-platelet drugs such as aspirin, clopidogrel, prasugrel, vorapaxar, and eptifibatide are currently available to prevent the thrombotic complications. However, these anti-platelet agents have several limitations including inherent variability in individual responses, developing resistance, and serious bleeding side effects. For these reasons they are not suitable for long-term protection. Based on the experiences with current anti-platelet drugs, it appears that the most useful therapeutic approach is to intersect the secondary responses such as integrin outside-in signaling or recruitment of platelets by TxA2 and secreted ADP. Compounds, which can largely preserve the primary hemostatic function of platelets but inhibit secondary response will be most desired therapeutic agents for treatment of cardiovascular disease. CIB1 is a calcium integrin binding protein, which specifically interact with the alphaIIb subunit of integrin alphaIIb-beta3. Binding of CIB1 to alphaIIb regulates the outside-in signaling in platelets, which is needed for thrombus stabilization and thrombus growth. […] Therefore, we propose that discovery of a small molecule that can prevent the association of CIB1 and alphaIIb-beta3 will be a potential anti-platelet agent that can block the thrombus formation without undue effect on hemostasis. Reference: [1] Naik MU, Nigam A, Manrai P, et al. CIB1 deficiency results in impaired thrombosis: the potential role of CIB1 in outside-in signaling through integrin alpha IIb beta 3. J Thromb Haemost.
PROTOCOL TABLES SEQUENCE No. (1, 2, 3, etc.); […] (e.g., Cells, Incubation, Reagent, etc.); VALUE and DESCRIPTION. 1; Reagent; 3 uL; Protein or buffer (4/3x) 2; Compound; 46 nL; Control inhibitor / compound library 3; Time; 15 min; Room temperature incubation 4; Reagent; 1 uL; Fluorescent labeled peptide (4x) 5; Time; 1000 rpm; Centrifuge 6; Time; 15 min; Room temperature incubation 7; Detection; Ex 480/ Em 540; ViewLux Fluorescence Read NOTES (numbers refer to sequence above) 1; Protein Mixture: C1B1-GST (final concentrations of 1 uM). […] 3; Room temperature incubation. 4; Fluorescent Labeled Peptide: FITC-aIIb (final concentration of 100 nM). Sequence of alphaIIb peptide: Acetyl-[…]-FITC (purity is 95.83%). 5; Centrifuge 1000 rpm (164 g) for 15 seconds. 6; Room temperature incubation. 7; ViewLux Fluorescent Polization Read: excitation = 480(20) / emission = 540(25) S and P; FITC Dichroic mirror.
In the case of `NC(=O)c1cccc2cn(-c3ccc([C@@H]4CCCNC4)cc3)nc12`, the outcome is reported as “inactive”.
`COC(=O)C1=C(C)NC(C)=C(C(=O)OCCN2CCN(C(c3ccccc3)c3ccccc3)CC2)C1c1cccc([N+](=O)[O-])c1` (stereo not given) was tested, and the “activity change, negative = inhibition” value was 1.42% [at 114 µM].
`O=C(Nc1ncc(-c2cc(C(F)F)nn2-c2c(Cl)cccc2Cl)s1)C1CC1` was tested, and the outcome was “inactive”.
With `COc1cc2nccc(Oc3ccc(NC(=O)C4(C(=O)Nc5ccc(F)cc5)CC4)cc3)c2cc1OC` the outcome was “inactive”.
`Cc1cc(Nc2cc(N3CCN(C)CC3)nc(C=Cc3ccccc3)n2)n[nH]1` was tested, and the “activity change, negative = inhibition” value was 10.8% [at 114 µM].
For `COc1cc(C)c(Sc2cnc(NC(=O)c3ccc(CNC(C)C(C)C)cc3)s2)cc1C(=O)N1CCN(C(C)=O)CC1` (stereo not given), the outcome was “inactive”.
In the case of `OCc1ccc(-c2ccc(-c3ccc(CO)s3)o2)s1`, the “activity change, negative = inhibition” value is reported as 4.41%.
With `c1nc2nc(Nc3ccc(N4CCOCC4)cc3)nc(NC3CCCCC3)c2[nH]1` the outcome was “inactive”.
With `Cn1c(CNc2ccc(C(=N)N)cc2)nc2cc(C(=O)N(CCC(=O)O)c3ccccn3)ccc21` the outcome was “inactive”.
With `Cn1cncc1[C@@](N)(c1ccc(Cl)cc1)c1ccc2c(c1)c(-c1cccc(Cl)c1)cc(=O)n2C` the “activity change, negative = inhibition” value was -3.02%.
`CC(C)[C@H](C(=O)Nc1ccc(C(=O)NO)cc1)c1ccccc1` was tested, and the “activity change, negative = inhibition” value was 2.11%.
`COc1cc(C(C)C)c2c(c1)S(=O)(=O)N(COc1cc(=O)n3cccc(OCCN4CCCCC4)c3n1)C2=O` was tested, and the “activity change, negative = inhibition” value was -1.12%.
In the case of `Cc1cccc(C=NNc2cc(N3CCOCC3)nc(OCCc3ccccn3)n2)c1`, the “activity change, negative = inhibition” value is reported as -0.95%.
For `O=c1c2ccccc2nc2n1CCc1c-2[nH]c2ccccc12`, the outcome was “inactive”.
`CNC(=O)c1ccccc1Nc1nc(Nc2ccc(N3CCOCC3)cc2OC)ncc1Cl` was tested, and the outcome was “inactive”.
With `c1cc(-c2cnn3cc(-c4ccc(OCCN5CCCCC5)cc4)cnc23)ccn1` the “activity change, negative = inhibition” value was 7.05%.
For `c1ccc2c(CCNc3ccc(Nc4ccncc4)cc3)c[nH]c2c1`, the outcome was “inactive”.
`CC(C)(C)NC(=O)[C@H]1CN(Cc2cccnc2)CCN1C[C@@H](O)C[C@@H](Cc1ccccc1)C(=O)N[C@H]1c2ccccc2C[C@H]1O` was tested, and the “activity change, negative = inhibition” value was -1.45%.
For `Nc1ccn([C@@H]2O[C@H](CO)[C@H](O)C2(F)F)c(=O)n1`, the “activity change, negative = inhibition” value was -1.38%.
With `Nc1nc(Nc2ccc(S(N)(=O)=O)cc2)nn1C(=O)c1c(F)cccc1F` the outcome was “inactive”.
For `Nc1nc(-c2nn(Cc3ccccc3F)c3ncccc23)nc(N)c1N1CCOCC1`, the “activity change, negative = inhibition” value was -4.47%.
`CC1(C)O[C@@H]2C[C@@H]3[C@H]4C[C@@H](F)C5=CC(=O)C=C[C@]5(C)[C@@]4(F)[C@@H](O)C[C@]3(C)[C@]2(C(=O)CO)O1` was tested, and the “activity change, negative = inhibition” value was -4.57%.
In the case of `Cc1c(CN2CCN(S(C)(=O)=O)CC2)sc2c(N3CCOCC3)nc(-c3cnc(N)nc3)nc12`, the outcome is reported as “inactive”.
For `NCC(=O)Nc1ccc(-n2nc(C(F)(F)F)cc2-c2ccc3c(ccc4ccccc43)c2)cc1`, the outcome was “inactive”.
In the case of `N#Cc1c(O)c2c(-c3ccc(-c4ccccc4O)cc3)csc2[nH]c1=O`, the outcome is reported as “inactive”.
In the case of `O=C(O)Cn1nnc(-c2cc(N3CCC(Oc4cc(F)ccc4Br)CC3)no2)n1`, the outcome is reported as “inactive”.
With `Nc1nc(NCCNc2ncc(-n3ccnc3)c(-c3ccc(Cl)cc3Cl)n2)ccc1[N+](=O)[O-]` the outcome was “inactive”.
`Nc1nccc(Oc2ccc(NC(=O)c3c[nH]cc(-c4ccc(F)cc4)c3=O)cc2F)c1Cl` was tested, and the outcome was “inactive”.
`CNC(=O)c1ccc(-c2cnc3ncc(Cc4ccc5ncccc5c4)n3n2)cc1F` was tested, and the outcome was “inactive”.
For `COc1ccc(-n2nc(C(N)=O)c3c2C(=O)N(c2ccc(N4CCCCC4=O)cc2)CC3)cc1`, the outcome was “inactive”.
`Nc1ncnc2c1c(-c1cnc3[nH]ccc3c1)nn2C1CCCC1` was tested, and the outcome was “inactive”.
For `CCc1cc2c(cc1N1CCC(N3CCOCC3)CC1)C(C)(C)c1[nH]c3cc(C#N)ccc3c1C2=O`, the outcome was “inactive”.
In the case of `Cc1cc(Nc2cc(NC(=O)c3c(Cl)cccc3Cl)ccn2)nc(N)n1`, the “activity change, negative = inhibition” value is reported as -7.4%.
In the case of `COc1cc(-c2nn(C3CCC(N4CCN(C(C)=O)CC4)CC3)c3ncnc(N)c23)ccc1NC(=O)c1cc2ccccc2n1C` (stereo not given), the outcome is reported as “inactive”.
In the case of `Cc1cc(CN2CCN(c3c(Br)cnc4nc(-c5ccc(N6CCN(C)CC6)cc5)[nH]c34)CC2)no1`, the outcome is reported as “inactive”.
`O=C(c1cncc(Br)c1)N1CCC(N2CCCC2)CC1` was tested, and the outcome was “inactive”.
With `CN(c1ncccc1CNc1nc(Nc2ccc3c(c2)CC(=O)N3)ncc1C(F)(F)F)S(C)(=O)=O` the “activity change, negative = inhibition” value was -3.87%.
With `COc1cccc(-c2ccc(NC(=O)C3=C(C(=O)O)CCC3)c(F)c2)c1` the outcome was “inactive”.
For `CCCCN1CCC(CNC(=O)c2c3n(c4ccccc24)CCCO3)CC1`, the “activity change, negative = inhibition” value was -4.75%.
For `Cn1c(=O)n(-c2ccc(C(C)(C)C#N)cc2)c2c3cc(-c4cnc5ccccc5c4)ccc3ncc21`, the outcome was “inactive”.
